Only a selection was taken, and hits are over-represented in it overall.
Giardia FBPA inh = inhibitors of Giardia lamblia fructose-1,6-bisphosphate aldolase | purified Giardia FBPA | hit rate 0.71% among 290,000 | Potency, µM (highest dose often 59.6 µM), without a hit: top-dose activity, negative = inhibition, actives largely listed as inhibitors | AID 2451; note: potency is the fitted concentration of half-maximal effect; % is set by controls: 0 for no effect and ±100 for the full control effect; nearly all actives have a fitted effect of over 55% in size
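Giardia FBPA (40 nM reagent) was preincubated 10 min at RT with compound (up to 57.5 uM final), then substrate plus GAPDH/TPI/NAD/arsenate coupling system with diaphorase/resazurin was added; resorufin fluorescence (525/598 nm) was read after 20 min.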
Tb PYK inh = blocks Trypanosoma brucei pyruvate kinase; Q57TT1; TbPYK enzyme, Kinase-Glo Plus ATP luminescence, 45 min; Potency, µM (top dose mostly 76.8 µM), without a hit: at the top dose activity, negative = inhibition, usual class: inhibitors; hit rate 0.12% among 410,000; AID 624173; note: potency is the fitted concentration of half-maximal effect; % is set by controls: 0 for no effect and ±100 for the full control effect; nearly all actives have a fitted effect of over 50% in size
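Screened from lowest to highest concentration, compounds were pinned into TbPYK/substrate mixtures, and ADP (130 uM final) was added. Plates sat at room temperature for 45 min prior to Kinase-Glo Plus detection by luminescence.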
LmPK inh = blocks Leishmania mexicana pyruvate kinase activity; purified LmPK, Kinase-Glo ATP luminescence, 1 h; Q27686; Potency, µM (series often up to 57.5 µM), for the others: at the highest dose activity change, negative = inhibition, most hits filed as inhibitors; hit rate 0.37% among 290,000; AID 1721; note: potency is the fitted concentration of half-maximal effect; % is set by controls: 0 for no effect and ±100 for the full control effect
Target sequence (Q27686 whole entry, looked up): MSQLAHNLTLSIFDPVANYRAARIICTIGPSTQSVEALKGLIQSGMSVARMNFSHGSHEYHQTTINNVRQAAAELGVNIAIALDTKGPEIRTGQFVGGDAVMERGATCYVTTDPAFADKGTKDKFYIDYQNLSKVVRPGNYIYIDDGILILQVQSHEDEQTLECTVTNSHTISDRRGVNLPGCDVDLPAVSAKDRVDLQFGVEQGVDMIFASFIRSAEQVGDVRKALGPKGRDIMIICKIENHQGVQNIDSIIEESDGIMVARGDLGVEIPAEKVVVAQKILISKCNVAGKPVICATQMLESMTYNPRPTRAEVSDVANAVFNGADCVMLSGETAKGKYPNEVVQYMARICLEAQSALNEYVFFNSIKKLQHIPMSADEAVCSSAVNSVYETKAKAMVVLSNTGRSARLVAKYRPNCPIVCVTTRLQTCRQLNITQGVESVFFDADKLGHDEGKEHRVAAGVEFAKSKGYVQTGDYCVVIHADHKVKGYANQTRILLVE
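Purified LmPK (0.1 nM) with 0.5 mM PEP and 0.1 mM ADP in imidazole buffer pH 7.2 with MgCl2/KCl, 1 h at room temperature. ATP formed was read by luciferase luminescence and normalized to no-enzyme and uninhibited controls.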
Cycloheximide cs = affects cycloheximide protein synthesis inhibition readout, counter-screen; hit rate 12% among 300,000; cell reporter, cycloheximide protein synthesis inhibition counterscreen; max response, %; in the data active = max response mostly above about 13%, no sharp cut-off; inactive = mostly below about 14%; note: read at 38.3 µM for the half of the compounds with a filed dose; 0% is about no effect
Shiga toxin inh = blocks Shiga toxin action in Vero cells | Vero cells, Shiga toxin protein synthesis inhibition reporter | inhibition, % at 38.7 µM | hit rate 9.2% among 290,000; in the data active = inhibition mostly above about 28%, no sharp cut-off; inactive = mostly below about 43%; note: 0% is about no effect
Sm TGR inh = inhibitors of Schistosoma mansoni thioredoxin glutathione reductase | Q962Y6 | purified TGR, DTNB reduction, TNB absorbance 405 nm | Potency, µM (doses to about 114 µM), for inactives: at the highest dose activity change, negative = inhibition, actives largely listed as inhibitors | hit rate 3% among 360,000 | AID 485364; note: potency is the fitted concentration of half-maximal effect; % is set by controls: 0 for no effect and ±100 for the full control effect; nearly all actives have a fitted effect of over 60% in size
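TGR 20 nM + NADPH 100 uM (dispensed conc.), cpd preinc 15 min RT; start with NADPH (500 uM addition) then DTNB (15 mM addition). Kinetic TNB absorbance, 405 nm filter. Four-parameter Hill fit across titration.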
An asterisk follows results filed as active; u = inconclusive; x = no result given. Unless noted, calls come from the whole dose curve; as a rule, active = well fitted curve in the direction sought with a large enough effect; inconclusive = small, poorly fitted or top-dose-only effect, or another doubt; inactive = no such curve, though single readings can be large; an effect the other way counts as inactive or inconclusive.

SMILES	Giardia FBPA inh	Tb PYK inh	LmPK inh	Cycloheximide cs	Shiga toxin inh	Sm TGR inh
Nc1nncn1C(=O)CCc1ccccc1	-3.7%	-9.7%	-0.5%	9.3*	20.5	2.0%
O=C(CCc1ccccc1)Nc1ccc(NC(=O)c2ccco2)cc1	-0.5%	-0.7%	3.3%	-2.3	39.1	0.0%
O=C(NNC(=S)NC(=O)c1ccc(F)cc1)c1cccnc1	u	-7.9%	-9.2%	-3.8	1.4	1.0%
CCc1nc2ccc(C(=O)N3CCN(S(=O)(=O)CC)CC3)cn2c1N(C)C(=O)c1cccc(OC)c1	x	5.1%	x	x	x	x
Cc1ccc(C(=O)N/N=C\c2c(C)nn(-c3ccccc3)c2Cl)cn1	0.7%	-7.9%	u	14.9	15.2	-11.9%
CC(=O)NC(=S)NNC(=O)COc1ccc(Br)cc1	-7.9%	-22.6%	26.1%	21.3*	31.9	-14.6%
CC1(C(=O)CSc2nc3ccccc3s2)CCC(=O)O1 (configuration not stated)	-9.3%	u	-0.2%	-0.2	1.9	-1.4%
Cc1csc(-c2coc3cc(O)cc(C)c3c2=O)n1	-10.2%	-9.9%	u	30.5*	107.7*	16.9%
Cc1ccc(CSc2n[nH]c(N)n2)cc1	-0.2%	-2.0%	7.4%	22.4*	-5.3	1.9%
Cc1ccc(/C=C/c2onc(C)c2S(=O)(=O)N2CCC(C(=O)Nc3ccc(C)c(N(C)C)c3)CC2)cc1	x	0.3%	x	x	x	27.3%
CC(=O)Nc1ccccc1-c1ccc(C)o1	0.6%	0.3%	2.8%	16.3*	16.3	u
Cn1ncc([N+](=O)[O-])c1C(=O)Nc1ccc(-c2ccccc2)cc1	-6.1%	1.9%	-1.9%	13.1*	x	7.5%
Fc1ccc(-c2ccc(CNCCSc3nnnn3-c3ccccc3)o2)cc1	x	1.4%	x	x	x	-34.7%
COc1ccccc1-c1noc(CCCC(=O)NCc2ccco2)n1	x	5.0%	x	x	x	-27.2%
NCCCC[C@H](NC(=O)[C@@H]1CCCN1C(=O)[C@@H]1CSSC[C@H](NC(=O)CNC(=O)CNC(=O)CN)C(=O)N[C@@H](Cc2ccc(O)cc2)C(=O)N[C@@H](Cc2ccccc2)C(=O)N[C@@H](CCC(N)=O)C(=O)N[C@@H](CC(N)=O)C(=O)N1)C(=O)NCC(N)=O	x	-5.5%	x	x	x	x
COc1cc(NC(=S)NC2CC2)c(OC)cc1Cl	-12.0%	-7.1%	2.8%	-5.3	-3.1	39.8µM*
O=C(O)c1ccc(NC2=C(n3nnc4ccccc43)C(=O)c3ccccc3C2=O)cc1	u	-5.3%	-0.9%	0.7	8.2	7.08µM*
COc1cc(CN(C(=O)COc2ccc(C)c(C)c2)c2ccccn2)cc(OC)c1OC	x	1.7%	x	x	x	0.4%
Cc1sc(NC(=S)NC(=O)c2ccccc2)c(C#N)c1C	x	-5.7%	x	x	x	x
Cc1ccc(-n2nc3c(N4CCCC(C(=O)NCCc5ccccc5)C4)nnc(C)c3c2C)cc1 (configuration not stated)	x	-9.6%	x	x	x	-12.9%
CC1CC(OC(=O)C2CCN(S(=O)(=O)c3ccc(F)cc3)CC2)C(=O)O1 (configuration not stated)	x	-3.2%	x	x	x	-3.3%
NC(=O)c1c(NC(=O)CCCC(=O)O)sc2c1CCCCCC2	-3.0%	-1.7%	2.7%	2.0	21.2	6.0%
COC(=O)N1C(=O)[C@@](c2ccccc2)(C2CCCC2)N1C(=O)OC	-3.0%	-1.5%	-1.4%	17.9*	13.6	u
CC(=O)Oc1ccc(N2C(=O)C3C(C2=O)C2(C)C=CC3(C)O2)cc1 (configuration not stated)	-4.9%	x	6.9%	19.2	25.9	0.631µM*
Fc1ccccc1COc1ccc(C(=S)N2CCCC2)cc1	8.8%	-4.8%	-0.3%	34.1*	116.3*	-0.9%
SMILES	Giardia FBPA inh	Tb PYK inh	LmPK inh	Cycloheximide cs	Shiga toxin inh	Sm TGR inh
O=C(CNC(=O)c1cccs1)NC1=NCCS1	-2.3%	0.1%	11.2%	41.9*	21.1*	-0.3%
CC(C)(C)NC(=O)NC(=O)Cn1ccsc1=N	-1.0%	1.9%	-1.8%	-1.7	-11.4	3.3%
CCOc1ccc(C(C)C)cc1S(=O)(=O)Nc1cccc(-c2ccc(N3CCOCC3)nn2)c1	x	0.0%	x	x	x	-1.4%
Cc1ccc(-n2c(=O)c3oc4ccccc4c3n(Cc3cccc(F)c3)c2=O)cc1C	x	2.3%	x	x	x	-0.4%
CCN1CCN(c2nc3ccccn3c(=O)c2C=O)CC1	3.5%	1.0%	-1.5%	-2.0	-4.0	-19.6%
O=C(NC1CCCCC1)c1ccc(-n2cnnn2)cc1	-12.9%	-2.5%	-0.7%	-2.9	-6.8	8.7%
COc1cccc(C(=O)CC(C(=O)O)c2ccc(F)cc2)c1 (configuration not stated)	8.0%	0.5%	0.8%	5.0	19.7	16.5%
CC1CN(CCCCSc2ccc(Cl)cc2)CC(C)O1 (configuration not stated)	u	-2.8%	3.1%	-3.1	x	4.3%
CCOC(=O)NC(=O)/C(C#N)=C\Nc1ccc(Cl)cc1Cl	6.6%	-6.5%	-7.8%	31.9*	25.6	37.9%
Cn1cc(S(=O)(=O)N2CCCCC2)cc1C(=O)Nc1cccc(C#N)c1	x	3.1%	x	x	x	-0.4%
COc1ccc(C(=O)NCCn2cc(SCC(=O)Nc3ccc4c(c3)OCCO4)c3ccccc32)cc1OC	x	8.0%	x	x	x	3.3%
Cn1c(C(=O)NCc2ccccc2)cc2oc3ccccc3c21	-7.9%	-6.2%	-0.7%	46.2*	85.0*	6.7%
Cc1cc(NC(=O)c2ccc(NC(=O)C(C)C)cc2)no1	1.7%	-0.6%	-4.7%	32.2	77.1	-0.4%
CCN(CC(=O)NCc1ccc(F)cc1)C(=O)C1CCN(C(=O)Nc2ccccc2)CC1	0.8%	1.3%	-4.7%	13.1*	57.6	-2.2%
CNc1nc(N2CCc3ccccc32)ncc1F	u	0.0%	u	38.9*	104.6*	5.3%
O=C(COc1ccc(Br)cc1F)Nc1nnc(C2CC2)s1	x	-5.0%	x	x	x	x
Cc1ccc(-c2nn(-c3ccccc3)cc2/C=C(\C#N)c2cccc(C#N)c2)o1	-1.5%	-0.1%	-18.4%	-2.5	-0.8	50.1µM*
Cc1nc(NC(=O)CN2CCOCC2)sc1-c1ccccc1	0.2%	-8.9%	-0.1%	26.4*	76.5	-8.5%
COc1cccc(OC)c1C(=O)NC(=S)Nc1ccc2c(c1)OCCO2	-12.5%	-4.2%	-0.9%	34.1*	42.2*	x
CC(/C=C/C=C/c1ccccc1)=N/NC(=O)CNc1ccc(C)cc1	-11.7%	3.0%	2.7%	35.3*	31.6	-11.1%
O=C1c2ccccc2C(=O)c2cc(S(=O)(=O)Nc3cccc4cccnc34)ccc21	u	x	x	6.8	16.7	x
Cn1c(=N)n(CC(=O)c2cccs2)c2ccccc21	-4.5%	5.9%	4.1%	55.9*	149.5*	11.5%
CCc1ccc(-c2cc(C)no2)cc1S(=O)(=O)N1CCN(C(=O)c2ccco2)CC1	5.5%	-2.4%	6.5%	8.5	-1.4	44.7µM*
COc1ccc(Br)cc1C(=O)Nc1ccc(O)cc1	-1.7%	0.3%	-6.0%	17.3*	41.1*	3.4%
COc1ccc(C/C(N)=N/OC(=O)c2cccc([N+](=O)[O-])c2)cc1	0.8%	-0.8%	0.9%	5.8	-10.4	1.7%
Cc1cc(C)c2nc(Cl)c(CN(Cc3ccco3)C(=O)Nc3ccccc3C)cc2c1	-0.1%	-16.8%	2.6%	9.9	14.2	6.2%
Cn1c(SCc2ccc(F)cc2)nnc1-c1cnccn1	-2.6%	4.9%	0.8%	20.2*	60.6*	3.0%
Cc1cc(NC(=O)c2cnn3c(C(F)F)cc(C4CC4)nc23)no1	2.2%	-6.0%	2.4%	-0.5	-8.2	0.6%
O=C(Cn1cnc2c(NCc3ccccc3)ncnc21)NCc1ccccn1	x	-2.4%	x	x	x	x

Bioassay records (PubChem BioAssay)
